# Measured values: the supplement of paper PMC8975748
# Counter-ions that a name gives are not always drawn. ± gives the standard deviation of the averaged measurements.
# Assays:
# [1] = tested on: Saccharomyces cerevisiae BY4741 SeMeCo community; test: mean cell size (pixel area) (pixels); higher = larger cells; conditions: 10 µM; 24 h; SM minimal medium
# Summary of the method: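 The test system was a fluorescent Saccharomyces cerevisiae BY4741 community with four plasmids, each restoring one auxotrophy and carrying a fluorescent marker. Cells were grown for 24 h in SM medium with drug at a final 10 µM in 384-well plates, then fixed with paraformaldehyde and imaged by automated confocal microscopy for Harmony analysis of mean cell pixel area per well. Values represent the average of 3 replicates. Same SeMeCo high-content imaging drug screen: Selleck FDA-approved drugs at 10 µM, 24 h in SM medium, 384-well plates, 3 replicates.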
# [2] = tested on: Saccharomyces cerevisiae BY4741 SeMeCo community; test: z-score of prototroph abundance vs DMSO median; higher = larger share of this subpopulation than in DMSO controls; conditions: 10 µM; 24 h; SM minimal medium; subpopulation (auxotrophy): Prototroph
# Summary of the method: (§1)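 Automated confocal microscopy of paraformaldehyde-fixed cells was used to follow a Saccharomyces cerevisiae BY4741 community carrying four plasmids, each restoring one auxotrophy and encoding a distinct fluorescent protein. The community was pre-grown overnight to OD600 1.0, diluted to 0.3, and added at 70 µl to 384-well plates acoustically predosed with library drugs (10 µM final) for 24 h of growth in minimal SM medium. Single-auxotroph fluorescent strains set thresholds and autofluorescence correction, and each subpopulation's abundance was scored as a z-score against the vehicle-well median.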
# [3] = tested on: Saccharomyces cerevisiae BY4741 SeMeCo community; test: z-score of subpopulation abundance vs DMSO median, subpopulation auxotrophic for M; higher = larger share of this subpopulation than in DMSO controls; conditions: 10 µM; 24 h; SM minimal medium; subpopulation (auxotrophy): M
# Summary of the method: as §1
# [4] = tested on: Saccharomyces cerevisiae BY4741 SeMeCo community; test: z-score of subpopulation abundance vs DMSO median, subpopulation auxotrophic for L; higher = larger share of this subpopulation than in DMSO controls; conditions: 10 µM; 24 h; SM minimal medium; subpopulation (auxotrophy): L
# Summary of the method: as §1
# [5] = tested on: Saccharomyces cerevisiae BY4741 SeMeCo community; test: z-score of subpopulation abundance vs DMSO median, subpopulation auxotrophic for U; higher = larger share of this subpopulation than in DMSO controls; conditions: 10 µM; 24 h; SM minimal medium; subpopulation (auxotrophy): U
# Summary of the method: as §1
# [6] = tested on: Saccharomyces cerevisiae BY4741 SeMeCo community; test: z-score of subpopulation abundance vs DMSO median, subpopulation auxotrophic for H; higher = larger share of this subpopulation than in DMSO controls; conditions: 10 µM; 24 h; SM minimal medium; subpopulation (auxotrophy): H
# Summary of the method: as §1
# [7] = tested on: Saccharomyces cerevisiae BY4741 SeMeCo community; test: z-score of subpopulation abundance vs DMSO median, subpopulation auxotrophic for LU; higher = larger share of this subpopulation than in DMSO controls; conditions: 10 µM; 24 h; SM minimal medium; subpopulation (auxotrophy): LU
# Summary of the method: as §1
# [8] = tested on: Saccharomyces cerevisiae BY4741 SeMeCo community; test: z-score of subpopulation abundance vs DMSO median, subpopulation auxotrophic for LM; higher = larger share of this subpopulation than in DMSO controls; conditions: 10 µM; 24 h; SM minimal medium; subpopulation (auxotrophy): LM
# Summary of the method: as §1
# [9] = tested on: Saccharomyces cerevisiae BY4741 SeMeCo community; test: z-score of subpopulation abundance vs DMSO median, subpopulation auxotrophic for HM; higher = larger share of this subpopulation than in DMSO controls; conditions: 10 µM; 24 h; SM minimal medium; subpopulation (auxotrophy): HM
# Summary of the method: as §1
# [10] = tested on: Saccharomyces cerevisiae BY4741 SeMeCo community; test: z-score of subpopulation abundance vs DMSO median, subpopulation auxotrophic for HL; higher = larger share of this subpopulation than in DMSO controls; conditions: 10 µM; 24 h; SM minimal medium; subpopulation (auxotrophy): HL
# Summary of the method: as §1
# [11] = tested on: Saccharomyces cerevisiae BY4741 SeMeCo community; test: z-score of subpopulation abundance vs DMSO median, subpopulation auxotrophic for HLU; higher = larger share of this subpopulation than in DMSO controls; conditions: 10 µM; 24 h; SM minimal medium; subpopulation (auxotrophy): HLU
# Summary of the method: as §1
# [12] = tested on: Saccharomyces cerevisiae BY4741 SeMeCo community; test: z-score of subpopulation abundance vs DMSO median, subpopulation auxotrophic for HLM; higher = larger share of this subpopulation than in DMSO controls; conditions: 10 µM; 24 h; SM minimal medium; subpopulation (auxotrophy): HLM
# Summary of the method: as §1
# [13] = tested on: Saccharomyces cerevisiae BY4741 SeMeCo community; test: z-score of subpopulation abundance vs DMSO median, subpopulation auxotrophic for HUM; higher = larger share of this subpopulation than in DMSO controls; conditions: 10 µM; 24 h; SM minimal medium; subpopulation (auxotrophy): HUM
# Summary of the method: as §1
# [14] = tested on: Saccharomyces cerevisiae BY4741 SeMeCo community; test: z-score of subpopulation abundance vs DMSO median, subpopulation auxotrophic for LUM; higher = larger share of this subpopulation than in DMSO controls; conditions: 10 µM; 24 h; SM minimal medium; subpopulation (auxotrophy): LUM
# Summary of the method: as §1
# [15] = tested on: Saccharomyces cerevisiae BY4741 SeMeCo community; test: z-score of subpopulation abundance vs DMSO median, subpopulation auxotrophic for HLUM; higher = larger share of this subpopulation than in DMSO controls; conditions: 10 µM; 24 h; SM minimal medium; subpopulation (auxotrophy): HLUM
# Summary of the method: as §1
# [16] = tested on: Saccharomyces cerevisiae BY4741 SeMeCo community; test: z-score of subpopulation abundance vs DMSO median, subpopulation auxotrophic for HU; higher = larger share of this subpopulation than in DMSO controls; conditions: 10 µM; 24 h; SM minimal medium; subpopulation (auxotrophy): HU
# Summary of the method: as §1
# [17] = tested on: Saccharomyces cerevisiae BY4741 SeMeCo community; test: z-score of subpopulation abundance vs DMSO median, subpopulation auxotrophic for UM; higher = larger share of this subpopulation than in DMSO controls; conditions: 10 µM; 24 h; SM minimal medium; subpopulation (auxotrophy): UM
# Summary of the method: as §1
SMILES,mean cell size [1],z-score of prototroph abundance [2],z-score of subpopulation abundance [3],z-score of subpopulation abundance [4],z-score of subpopulation abundance [5],z-score of subpopulation abundance [6],z-score of subpopulation abundance [7],z-score of subpopulation abundance [8],z-score of subpopulation abundance [9],z-score of subpopulation abundance [10],z-score of subpopulation abundance [11],z-score of subpopulation abundance [12],z-score of subpopulation abundance [13],z-score of subpopulation abundance [14],z-score of subpopulation abundance [15],z-score of subpopulation abundance [16],z-score of subpopulation abundance [17]
c1ccc2[nH]c(-c3cscn3)nc2c1 [Thiabendazole],12.3 ± 0.24,0.41,0.77,-0.23,-0.7,-0.52,-0.61,0.06,-0.37,-0.01,-0.4,-0.38,0.33,0.16,-0.43,,
CN(C)CCc1c[nH]c2ccc(CS(=O)(=O)N3CCCC3)cc12 [Almotriptan Malate],12.4 ± 0.14,,-0.37,0.74,,-0.37,0.07,-0.71,-1.15,-0.69,-0.86,-0.23,-0.91,,-0.37,0,-0.12
Nc1ccc(S(=O)(=O)NC(=O)c2ccccc2)cc1 [Sulfabenzamide],12.5 ± 0.4,0.8,-0.05,-0.13,,-0.19,-0.03,-0.72,-0.23,-0.91,0.61,0.11,-1.03,-0.19,0.15,-0.03,
CCOC(=O)C1=C(COCCN)NC(C)=C(C(=O)OC)C1c1ccccc1Cl (centres undefined) [Amlodipine Besylate],12.6 ± 0.18,2.4,5.2,2.94,-6.89,3.81,-6.85,6.36,4.12,4.37,-3.58,5.98,-6.15,-4.74,-1.58,,-8.17
CCCCN1CCCC[C@H]1C(=O)Nc1c(C)cccc1C [Levobupivacaine HCl],12.4 ± 0.15,0.73,-1.02,0.42,,,-0.09,-0.55,-1.34,-0.46,-0.48,-0.93,-0.73,-0.33,-0.43,,
C[C@H]1O[C@@H](O[C@H]2[C@@H](O)C[C@H](O[C@H]3[C@@H](O)C[C@H](O[C@H]4CC[C@@]5(C)[C@H](CC[C@@H]6[C@@H]5C[C@@H](O)[C@]5(C)[C@@H](C7=CC(=O)OC7)CC[C@]65O)C4)O[C@@H]3C)O[C@@H]2C)C[C@H](O)[C@@H]1O [Digoxin],12.4 ± 0.22,0.39,-1.12,-0.7,0.17,0.21,-0.6,-0.41,-0.55,-0.11,-0.03,-0.7,-0.77,,-0.34,,-0.69
"CC[C@H](Nc1ncnc2[nH]cnc12)c1nc2cccc(F)c2c(=O)n1-c1ccccc1 [Idelalisib (CAL-101, GS-1101)]",12.58 ± 0.07,-0.14,-0.54,-0.49,1.09,,0.5,-0.23,-0.64,-1.05,-0.35,0.08,-0.4,,-0.62,,0.34
COC(=O)C1=C(C#N)NC(C)=C(C(=O)OC(C)C)C1c1cccc([N+](=O)[O-])c1 (centres undefined) [Nilvadipine],12.6 ± 0.18,0.22,1.61,-0.93,,,-1.37,-0.12,1.37,,-0.56,2.28,-0.21,-0.7,0.19,,-0.73
O=C(c1ccc(F)cc1)C1CCN(CCn2c(=O)[nH]c3ccccc3c2=O)CC1 [Ketanserin],12.33 ± 0.039,0.15,0.03,-0.47,0.03,-0.82,-0.66,0.46,-0.51,0.13,0.14,-0.05,-0.47,-0.27,0.5,,-0.54
COc1ccc(CC2c3cc(OC)c(OC)cc3CC[N+]2(C)CCC(=O)OCCCCCOC(=O)CC[N+]2(C)CCc3cc(OC)c(OC)cc3C2Cc2ccc(OC)c(OC)c2)cc1OC (centres undefined) [Atracurium Besylate],12.4 ± 0.24,-0.17,-0.87,1.52,-0.48,0.57,0.39,0.79,0.41,,0.55,0.51,0.71,0.45,-0.07,,
CC[C@H](C)[C@H](N)C1=N[C@H](C(=O)N[C@@H](CC(C)C)C(=O)N[C@H](CCC(=O)O)C(=O)N[C@H](C(=O)N[C@H]2CCCCNC(=O)[C@H](CC(N)=O)NC(=O)[C@@H](CC(=O)O)NC(=O)[C@H](Cc3cnc[nH]3)NC(=O)[C@@H](Cc3ccccc3)NC(=O)[C@H]([C@@H](C)CC)NC(=O)[C@@H](CCCN)NC2=O)[C@@H](C)CC)CS1 [Bacitracin],12 ± 0.24,-2.14,-0.01,1.05,0.29,3.13,0.64,1.28,1.2,3.67,3.61,1.35,1.59,,1.51,,0.03
OC(CCCN1CCCCC1)(c1ccccc1)c1ccccc1 [Diphenidol HCl],12.4 ± 0.41,,0.98,-0.41,0.63,-0.38,0.23,-0.56,0.03,,-0.05,-0.07,0.78,-0.35,-0.39,,1.63
C[n+]1ccccc1/C=N/O [Pralidoxime chloride],11.9 ± 0.062,-0.28,1.37,-0.96,1.25,-1.61,0.11,0.17,-0.08,-0.65,-0.43,-0.4,0.39,0.34,-0.34,,
CCOc1cc(NC(C)=O)ccc1C(=O)OC [Ethopabate],12.6 ± 0.26,,0.39,0.35,-0.35,-0.59,1.2,0.15,-0.11,0.25,-0.1,0.97,-0.22,0.24,2.14,,0.48
